Among the data in ChEMBL document CHEMBL5724796, “Tm Shift (DSF) assay results for EUbOPEN Chemogenomics Library” (2024) are ΔTm values, retold here.

Structures are written as SMILES. Residues, ends and D or L forms follow the SMILES beside them. *: point of attachment. Boc = CC(C)(C)OC(=O)*

What all share (settings): Compound concentration 20.0 uM
Experiment [1] concerns the target Tyrosine-protein kinase ABL1 (Homo sapiens) (UniProt P00519).
For experiment [2], the target named is Bromodomain-containing protein 4 (Homo sapiens) (UniProt O60885).
The target of experiment [3] is Cyclin-dependent kinase 2 (Homo sapiens) (UniProt P24941).
In experiment [4] the target is Casein kinase I isoform delta (Homo sapiens) (UniProt P48730).
Casein kinase I isoform delta (Homo sapiens), sequence (P48730 whole entry, looked up, canonical isoform): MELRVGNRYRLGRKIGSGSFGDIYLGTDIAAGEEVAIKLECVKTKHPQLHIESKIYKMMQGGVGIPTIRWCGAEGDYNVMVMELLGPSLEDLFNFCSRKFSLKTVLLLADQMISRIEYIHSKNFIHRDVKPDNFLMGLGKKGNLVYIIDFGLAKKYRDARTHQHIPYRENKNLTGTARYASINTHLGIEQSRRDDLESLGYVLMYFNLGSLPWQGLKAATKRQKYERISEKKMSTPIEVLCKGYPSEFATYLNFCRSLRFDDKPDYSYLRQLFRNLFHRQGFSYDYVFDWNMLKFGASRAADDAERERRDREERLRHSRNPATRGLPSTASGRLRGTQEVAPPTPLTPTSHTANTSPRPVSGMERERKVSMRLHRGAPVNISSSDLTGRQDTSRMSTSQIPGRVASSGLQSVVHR
Experiment [5] deals with Glycogen synthase kinase-3 beta (Homo sapiens) (UniProt P49841).
Glycogen synthase kinase-3 beta (Homo sapiens), sequence (P49841 whole entry, looked up): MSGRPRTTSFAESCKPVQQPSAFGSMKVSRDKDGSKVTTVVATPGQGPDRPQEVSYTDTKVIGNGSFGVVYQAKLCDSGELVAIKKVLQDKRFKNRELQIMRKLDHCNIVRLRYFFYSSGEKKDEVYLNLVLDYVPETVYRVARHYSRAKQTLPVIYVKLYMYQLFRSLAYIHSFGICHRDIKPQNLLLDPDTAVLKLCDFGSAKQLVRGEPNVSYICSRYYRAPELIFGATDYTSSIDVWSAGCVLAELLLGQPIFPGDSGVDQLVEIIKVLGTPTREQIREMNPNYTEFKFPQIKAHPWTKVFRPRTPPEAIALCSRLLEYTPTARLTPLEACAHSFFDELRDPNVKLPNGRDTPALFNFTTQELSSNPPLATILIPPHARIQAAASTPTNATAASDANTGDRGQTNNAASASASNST
The target of experiment [6] is Mitogen-activated protein kinase 1 (Homo sapiens) (UniProt P28482).
Mitogen-activated protein kinase 1 (Homo sapiens), sequence (P28482 whole entry): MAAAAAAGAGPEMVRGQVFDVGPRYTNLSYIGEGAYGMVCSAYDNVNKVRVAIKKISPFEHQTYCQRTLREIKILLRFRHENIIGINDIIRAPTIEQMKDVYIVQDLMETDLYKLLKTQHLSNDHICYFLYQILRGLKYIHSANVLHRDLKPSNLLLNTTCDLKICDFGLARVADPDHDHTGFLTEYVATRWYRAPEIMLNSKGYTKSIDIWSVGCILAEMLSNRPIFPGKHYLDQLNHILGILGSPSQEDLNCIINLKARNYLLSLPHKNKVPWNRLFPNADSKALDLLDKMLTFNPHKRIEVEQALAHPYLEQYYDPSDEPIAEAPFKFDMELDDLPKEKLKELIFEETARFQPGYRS
The target of experiment [7] is T1, Aurora kinase A (Homo sapiens) (UniProt O14965).
T1 sequence (whole entry): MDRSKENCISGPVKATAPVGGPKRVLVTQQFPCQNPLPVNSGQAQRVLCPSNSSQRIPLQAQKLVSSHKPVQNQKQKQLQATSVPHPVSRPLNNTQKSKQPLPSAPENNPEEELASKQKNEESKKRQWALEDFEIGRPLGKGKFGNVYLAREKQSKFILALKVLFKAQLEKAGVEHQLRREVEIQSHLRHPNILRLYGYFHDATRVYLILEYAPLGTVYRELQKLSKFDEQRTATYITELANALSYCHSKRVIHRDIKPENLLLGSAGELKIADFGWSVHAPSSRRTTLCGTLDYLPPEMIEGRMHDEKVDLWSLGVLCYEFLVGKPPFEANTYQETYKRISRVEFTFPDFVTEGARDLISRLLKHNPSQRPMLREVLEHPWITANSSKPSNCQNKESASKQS

Experiment [8] deals with T2, Transcription intermediary factor 1-alpha (Homo sapiens) (UniProt O15164).
T2 sequence (whole entry): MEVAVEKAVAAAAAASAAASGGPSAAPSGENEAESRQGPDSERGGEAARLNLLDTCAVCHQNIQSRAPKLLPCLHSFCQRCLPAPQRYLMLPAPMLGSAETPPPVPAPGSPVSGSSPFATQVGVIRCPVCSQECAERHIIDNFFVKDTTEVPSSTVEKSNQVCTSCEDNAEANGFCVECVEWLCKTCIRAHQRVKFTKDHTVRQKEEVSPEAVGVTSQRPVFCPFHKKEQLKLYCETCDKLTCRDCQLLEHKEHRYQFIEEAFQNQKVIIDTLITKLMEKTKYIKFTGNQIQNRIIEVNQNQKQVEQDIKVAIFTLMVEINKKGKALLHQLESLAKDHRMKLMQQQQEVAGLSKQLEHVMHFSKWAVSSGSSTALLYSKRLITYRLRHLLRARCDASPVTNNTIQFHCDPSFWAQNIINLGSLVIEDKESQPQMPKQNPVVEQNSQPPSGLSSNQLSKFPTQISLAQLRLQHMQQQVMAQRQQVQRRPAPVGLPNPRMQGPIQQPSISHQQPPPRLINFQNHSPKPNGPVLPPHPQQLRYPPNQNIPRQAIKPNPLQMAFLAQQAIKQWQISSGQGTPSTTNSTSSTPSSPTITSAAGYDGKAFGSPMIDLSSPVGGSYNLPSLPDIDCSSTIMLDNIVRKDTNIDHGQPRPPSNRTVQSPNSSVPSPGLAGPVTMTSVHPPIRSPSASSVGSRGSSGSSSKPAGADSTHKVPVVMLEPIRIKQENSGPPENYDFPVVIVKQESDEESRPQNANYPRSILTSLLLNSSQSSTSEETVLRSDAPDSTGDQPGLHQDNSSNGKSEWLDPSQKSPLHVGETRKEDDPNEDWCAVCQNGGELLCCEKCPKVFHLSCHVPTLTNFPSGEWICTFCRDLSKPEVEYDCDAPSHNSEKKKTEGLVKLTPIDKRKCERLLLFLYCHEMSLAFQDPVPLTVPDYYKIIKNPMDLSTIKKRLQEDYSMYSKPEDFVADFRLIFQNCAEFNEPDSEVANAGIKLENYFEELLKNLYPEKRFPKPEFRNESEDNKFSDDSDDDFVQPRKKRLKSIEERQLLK

Tyrosine-protein kinase ABL1 (Homo sapiens), sequence (P00519 whole entry): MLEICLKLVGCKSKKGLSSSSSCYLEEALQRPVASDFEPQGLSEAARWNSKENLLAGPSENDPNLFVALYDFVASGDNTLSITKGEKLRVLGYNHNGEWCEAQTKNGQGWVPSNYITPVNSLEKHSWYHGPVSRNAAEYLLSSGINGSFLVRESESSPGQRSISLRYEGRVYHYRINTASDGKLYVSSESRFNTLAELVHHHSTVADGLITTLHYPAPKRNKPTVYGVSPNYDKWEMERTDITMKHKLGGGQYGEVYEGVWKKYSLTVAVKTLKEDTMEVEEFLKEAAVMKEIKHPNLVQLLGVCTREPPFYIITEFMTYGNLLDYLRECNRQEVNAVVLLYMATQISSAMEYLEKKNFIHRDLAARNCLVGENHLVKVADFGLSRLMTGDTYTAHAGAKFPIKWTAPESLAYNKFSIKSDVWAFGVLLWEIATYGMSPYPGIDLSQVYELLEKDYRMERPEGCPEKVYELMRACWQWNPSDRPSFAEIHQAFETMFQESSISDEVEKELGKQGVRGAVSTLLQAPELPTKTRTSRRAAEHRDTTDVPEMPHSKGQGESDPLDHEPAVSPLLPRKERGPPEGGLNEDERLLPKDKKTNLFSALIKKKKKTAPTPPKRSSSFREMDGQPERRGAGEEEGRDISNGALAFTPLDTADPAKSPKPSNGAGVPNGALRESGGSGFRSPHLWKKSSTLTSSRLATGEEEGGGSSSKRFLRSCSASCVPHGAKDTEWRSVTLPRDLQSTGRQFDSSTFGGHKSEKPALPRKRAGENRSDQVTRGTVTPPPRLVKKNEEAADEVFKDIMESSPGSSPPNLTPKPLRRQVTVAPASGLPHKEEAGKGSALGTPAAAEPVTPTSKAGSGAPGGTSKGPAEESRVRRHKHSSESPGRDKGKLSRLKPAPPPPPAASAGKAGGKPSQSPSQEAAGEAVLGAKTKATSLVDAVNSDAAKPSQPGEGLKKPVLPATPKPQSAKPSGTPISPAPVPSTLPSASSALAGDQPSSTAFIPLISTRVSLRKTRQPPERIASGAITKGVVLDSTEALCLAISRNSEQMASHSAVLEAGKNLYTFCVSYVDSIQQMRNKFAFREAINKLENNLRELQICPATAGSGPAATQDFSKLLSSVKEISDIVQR

One may read the ΔTm as the shift of the melting midpoint relative to a reference. Take `C[C@H](NC(=O)CCc1nc2ccccc2c(=O)[nH]1)c1ccccc1`: the ΔTm in experiment [1] is 0.18 °C; in experiment [2], 0.84 °C; in experiment [3], 0.79 °C; in experiment [4], 0.42 °C; in experiment [5] it was -0.21 °C; in experiment [6], 0.83 °C. Further, the ΔTm in experiment [7] is -1.25 °C; in experiment [8] it was 0.31 °C.

For `NC(=O)c1cccc(NC(=O)CCC(=O)NCCc2cn(CCNS(=O)(=O)c3cccc(C(=O)O)c3)nn2)c1`, the shift in melting temperature (ΔTm) in experiment [1] was 0.47 °C; in experiment [2], -2.59 °C; in experiment [3] it was -0.69 °C; in experiment [4], 0.02 °C; in experiment [5], -1.06 °C; in experiment [6], -1.68 °C. Besides, the ΔTm is -2.28 °C in experiment [7] and -0.11 °C in experiment [8].

Regarding `O=C1C(=O)N(Cc2ccccc2)c2ccc(S(=O)(=O)N3CCC[C@H]3COc3ccc(C(F)(F)F)cc3)cc21`, the ΔTm is -0.46 °C in experiment [1]; -4.2 °C in experiment [2]; -0.42 °C in experiment [3]; 0.54 °C in experiment [4]; -0.32 °C in experiment [5]; -0.63 °C in experiment [6]. For the same molecule, the values for the ΔTm in experiment [7] and in experiment [8] were -1.82 °C and -1.21 °C, respectively.

Consider `CN1C[C@@H]2[C@H](C1)[C@H]2CN(Cc1ccc(F)c(Cl)c1)C(=O)c1cn(C)cn1`, for which the ΔTm was 0.53 °C in experiment [1]; -2.2 °C in experiment [2]; 0.3 °C in experiment [3]; -0.21 °C in experiment [4]; 0.04 °C in experiment [5]; 0.19 °C in experiment [6]. The ΔTm in experiment [7] was -1.34 °C; in experiment [8], -1.48 °C.

Consider `CN(C)Cc1ccc(S(=O)(=O)n2ccc(/C=C/C(=O)NO)c2)cc1`, for which the ΔTm in experiment [1] is 0.75 °C; in experiment [2], -1.99 °C; in experiment [3], 0.61 °C; in experiment [4], 0.25 °C; in experiment [5], -0.79 °C; in experiment [6], -0.07 °C. Also, the results for the shift in melting temperature (ΔTm) in experiment [7] and in experiment [8] were -0.28 °C and -1.27 °C, respectively.

Take `O=C(Oc1cccc(F)c1OC(=O)c1cccc(O)c1)c1cccc(O)c1`: the shift in melting temperature (ΔTm) was 0.98 °C in experiment [1]; -0.67 °C in experiment [2]; 0.91 °C in experiment [3]; 0.57 °C in experiment [4]; -0.64 °C in experiment [5]; 0.41 °C in experiment [6]. The figures for the ΔTm in experiment [7] and in experiment [8] were -0.91 °C and 1.67 °C, respectively.

For `CC(=O)C(=Cc1cc(O)c(O)c([N+](=O)[O-])c1)C(C)=O`, the ΔTm in experiment [1] was 0.06 °C; in experiment [2], 0.74 °C; in experiment [3] it was 0.04 °C; in experiment [4], -0.82 °C; in experiment [5], -0.72 °C; in experiment [6], 0.27 °C. The ΔTm is 0.07 °C in experiment [7] and 0.21 °C in experiment [8].

For `CC(=O)N1CCc2c(c(N3CCCc4cc(-c5cnn(C)c5)c(C(F)F)cc43)nn2C2CCOCC2)C1`, the ΔTm in experiment [1] was 0.45 °C; in experiment [2], 0.99 °C; in experiment [3], -0.16 °C; in experiment [4], 0.23 °C; in experiment [5], -0.52 °C; in experiment [6], -0.44 °C. The figures for the shift in melting temperature (ΔTm) in experiment [7] and in experiment [8] were -1.07 °C and -1.11 °C, respectively.

With `CN1CCN(c2nc(-c3ccc(C(=O)NC4(C(=O)NCC#N)CCCCC4)cc3)cs2)CC1`, the ΔTm in experiment [1] is 0.26 °C; in experiment [2], -0.96 °C; in experiment [3] it was 0.12 °C; in experiment [4], -0.06 °C; in experiment [5] it was -0.33 °C; in experiment [6] it was -1.88 °C. Also, the ΔTm in experiment [7] is -0.41 °C; in experiment [8], -0.66 °C.

Turning to `CC(C)(C)OC(=O)N1CCC[C@H]1C(=O)N1CCC[C@H]1C=O` (Boc-Pro-Pro-aldehyde), the ΔTm in experiment [1] was 0.36 °C; in experiment [2] it was -1.7 °C; in experiment [3], 0.06 °C; in experiment [4] it was -0.53 °C; in experiment [5] it was -0.11 °C; in experiment [6] it was 0.63 °C. Besides, the results for the ΔTm in experiment [7] and in experiment [8] were -2.5 °C and -0.63 °C, respectively.

`CN(C)CCCNC(=O)c1ccc(-c2cc(O)c3ncccc3c2)cc1`: the ΔTm was found to be 1.29 °C in experiment [1]; 1.76 °C in experiment [2]; 0.45 °C in experiment [3]; 0.58 °C in experiment [4]; 0.54 °C in experiment [5]; 0.28 °C in experiment [6]. In addition, the results for the ΔTm in experiment [7] and in experiment [8] were -1.28 °C and 1.21 °C, respectively.

`CC(=O)O[C@]1(C(C)=O)CC[C@H]2[C@@H]3CCC4=CC(=O)CCC4=C3[C@@H](c3ccc(N(C)C)cc3)C[C@@]21C`: the ΔTm in experiment [1] was 0.29 °C; in experiment [2], -2.72 °C; in experiment [3] it was -0.32 °C; in experiment [4] it was 0.22 °C; in experiment [5], -0.83 °C; in experiment [6], -0.05 °C. Also, the ΔTm in experiment [7] was -1.14 °C; in experiment [8], -1.79 °C.

For `COC1CCN(C(=O)c2cc(Cc3n[nH]c(=O)c4ccccc34)ccc2F)CC1`, the ΔTm in experiment [1] was 0.56 °C; in experiment [2], -2.02 °C; in experiment [3], 0.16 °C; in experiment [4] it was -0.31 °C; in experiment [5] it was 0.09 °C; in experiment [6], 0.51 °C. Also, the ΔTm was -2.39 °C in experiment [7] and -0.67 °C in experiment [8].

For `CC(C)(Sc1ccncc1-c1ccc(C#N)c2ccccc12)C(=O)O`, the ΔTm is -0.01 °C in experiment [1]; -0.37 °C in experiment [2]; -0.1 °C in experiment [3]; -0.19 °C in experiment [4]; -0.7 °C in experiment [5]; 0.17 °C in experiment [6]. Also, the ΔTm in experiment [7] was -1.93 °C; in experiment [8], -0.49 °C.

Turning to `C[C@@H]1O[C@@H](CC(=O)O)CC2=C1C(=O)c1c(O)cccc1C2=O`, the ΔTm was 0.53 °C in experiment [1]; -3.04 °C in experiment [2]; 0.21 °C in experiment [3]; -1.39 °C in experiment [4]; -2.21 °C in experiment [5]; -0.24 °C in experiment [6]. For the same molecule, the ΔTm in experiment [7] was -2.94 °C; in experiment [8], -2.3 °C.

For `Cc1cc(S(C)(=O)=O)c(S(C)(=O)=O)cc1C(=O)NC(=N)N`, the ΔTm in experiment [1] is 0.73 °C; in experiment [2], -0.31 °C; in experiment [3], 0.23 °C; in experiment [4] it was -0.54 °C; in experiment [5], 0.15 °C; in experiment [6], 0.12 °C. The ΔTm in experiment [7] was -1.63 °C; in experiment [8] it was 0.34 °C.
